# Experimental data: PubChem BioAssay
# Values without a mark were called inactive. Where a call stands in place of a potency, no number is given. For some assays here: Potency and affinity values are given separately. Active and inactive are the calls of the source. Unless noted, how the calls were made is not given here.
# Columns and labels:
# [1] = antimalarial activity against Dd2 strain (AID 2302;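 active means growth inhibition above 50% at the single 2 µM test dose, taken to imply half-maximal potency below 2 µM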); details: P. falciparum Dd2 in RBCs, LDH growth readout, 72 h; at 2 µM; stronger effect = higher value
# [2] = human hepatoma cell viability loss – ATP luminescence, cytotoxicity control for P. falciparum antimalarial project, primary screen (AID 2303;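 active means inhibition above 50%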); details: HepG2 viability, 24-48 h, at 10 µM, stronger effect = higher value
# [3] = molecular target: L-lactate dehydrogenase (Plasmodium falciparum (isolate CDC / Honduras)) (UniProt Q27743); assay: PfLDH activity inhibition – cell lysate, 3D7 strain, counter-screen for P. falciparum growth inhibition project (AID 2304); details: P. falciparum 3D7 crude extract, LDH APAD/NBT absorbance; at 2 µM; stronger effect = higher value
# [4] = inhibition of 3D7 malaria parasite growth – strain 3D7 (AID 2306); details: P. falciparum 3D7 erythrocytic growth, LDH absorbance, 72 h; at 2 µM; stronger effect = higher value
# [5] = molecular target: Calcium-dependent protein kinase 1 (Plasmodium falciparum (isolate 3D7)) (UniProt P62344); assay: PfCDPK1 kinase inhibitors, biochemical, TCAMS library (AID 1159585; cut-off not given, nearly all actives have IC50 up to about 0.98 µM;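 further: inhibitors leave more ATP so luminescence rises with inhibition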); details: recombinant PfCDPK1, Kinase-Glo ATP depletion luminescence
# [6] = molecular target: Plasmodium falciparum protein kinase 6 (PK6, PF3D7_1337100) (UniProt Q8IDW1); assay: PfPK6 kinase inhibitors, biochemical, TCAMS library (AID 1159586); details: recombinant PfPK6, Kinase-Glo ATP depletion luminescence
# [7] = molecular target: Protein kinase 7 (PK7), Plasmodium falciparum 3D7 (PF3D7_0213400) (UniProt Q7YTF7); assay: inhibition of Plasmodium PK7 catalytic activity – biochemical, TCAMS antimalarial set, Kinase-Glo luminescence (AID 1159587); details: recombinant PfPK7, Kinase-Glo ATP depletion luminescence
# [8] = molecular target: Calcium-dependent protein kinase 4 (Plasmodium falciparum (isolate 3D7)) (UniProt Q8IBS5); assay: PfCDPK4 kinase inhibitors, biochemical, TCAMS library (AID 1159588; cut-off not given, nearly all actives have IC50 up to about 0.91 µM); details: recombinant PfCDPK4, Kinase-Glo ATP depletion luminescence
# Chain of Calcium-dependent protein kinase 4 (Plasmodium falciparum (isolate 3D7)) (Q8IBS5 whole entry, looked up): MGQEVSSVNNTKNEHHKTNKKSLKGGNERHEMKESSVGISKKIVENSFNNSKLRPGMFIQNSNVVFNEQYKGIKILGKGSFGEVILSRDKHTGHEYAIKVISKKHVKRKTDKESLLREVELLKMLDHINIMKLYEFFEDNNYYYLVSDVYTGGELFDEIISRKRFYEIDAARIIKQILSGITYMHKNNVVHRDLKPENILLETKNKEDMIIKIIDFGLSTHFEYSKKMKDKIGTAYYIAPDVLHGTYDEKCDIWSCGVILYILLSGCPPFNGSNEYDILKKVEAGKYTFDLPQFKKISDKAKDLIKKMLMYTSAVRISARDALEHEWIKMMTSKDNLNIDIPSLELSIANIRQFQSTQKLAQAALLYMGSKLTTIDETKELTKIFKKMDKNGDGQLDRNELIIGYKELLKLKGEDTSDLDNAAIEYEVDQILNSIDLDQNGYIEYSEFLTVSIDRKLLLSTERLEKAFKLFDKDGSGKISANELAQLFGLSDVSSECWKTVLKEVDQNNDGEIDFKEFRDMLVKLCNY
# Chain of Calcium-dependent protein kinase 1 (Plasmodium falciparum (isolate 3D7)) (P62344 whole entry, looked up): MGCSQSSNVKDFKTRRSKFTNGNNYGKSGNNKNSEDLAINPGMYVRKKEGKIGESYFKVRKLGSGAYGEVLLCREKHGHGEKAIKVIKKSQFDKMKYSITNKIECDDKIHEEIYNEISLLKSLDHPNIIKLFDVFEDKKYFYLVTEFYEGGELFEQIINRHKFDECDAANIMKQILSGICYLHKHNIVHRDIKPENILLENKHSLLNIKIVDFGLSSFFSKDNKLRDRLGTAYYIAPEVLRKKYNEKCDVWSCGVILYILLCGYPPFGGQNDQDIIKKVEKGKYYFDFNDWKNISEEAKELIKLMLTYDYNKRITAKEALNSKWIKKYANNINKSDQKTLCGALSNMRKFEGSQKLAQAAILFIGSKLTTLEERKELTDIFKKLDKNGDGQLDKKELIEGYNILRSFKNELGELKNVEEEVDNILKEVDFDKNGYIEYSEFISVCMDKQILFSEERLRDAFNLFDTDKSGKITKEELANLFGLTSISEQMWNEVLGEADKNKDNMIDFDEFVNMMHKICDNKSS
# Chain of Protein kinase 7 (PK7), Plasmodium falciparum 3D7 (PF3D7_0213400) (Q7YTF7 1-343): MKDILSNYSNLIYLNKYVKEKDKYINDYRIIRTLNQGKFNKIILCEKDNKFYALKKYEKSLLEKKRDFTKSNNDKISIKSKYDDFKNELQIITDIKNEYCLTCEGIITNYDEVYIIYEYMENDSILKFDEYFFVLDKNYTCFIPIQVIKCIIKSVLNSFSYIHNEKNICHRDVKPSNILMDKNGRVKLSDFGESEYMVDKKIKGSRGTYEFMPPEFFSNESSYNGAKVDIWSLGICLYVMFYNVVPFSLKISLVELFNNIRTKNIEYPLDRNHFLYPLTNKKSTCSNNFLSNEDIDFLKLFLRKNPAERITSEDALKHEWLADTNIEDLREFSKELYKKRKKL
# Chain of L-lactate dehydrogenase (Plasmodium falciparum (isolate CDC / Honduras)) (Q27743 whole entry, looked up): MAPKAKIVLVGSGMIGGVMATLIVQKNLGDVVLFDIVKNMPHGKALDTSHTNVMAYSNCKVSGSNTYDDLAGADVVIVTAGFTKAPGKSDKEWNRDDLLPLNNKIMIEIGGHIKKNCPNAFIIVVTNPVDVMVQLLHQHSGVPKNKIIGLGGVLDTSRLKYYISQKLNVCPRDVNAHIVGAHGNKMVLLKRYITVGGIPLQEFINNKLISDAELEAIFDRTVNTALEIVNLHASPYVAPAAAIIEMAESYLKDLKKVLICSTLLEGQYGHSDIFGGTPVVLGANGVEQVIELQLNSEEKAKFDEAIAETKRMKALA
# Chain of Plasmodium falciparum protein kinase 6 (PK6, PF3D7_1337100) (Q8IDW1 1-305): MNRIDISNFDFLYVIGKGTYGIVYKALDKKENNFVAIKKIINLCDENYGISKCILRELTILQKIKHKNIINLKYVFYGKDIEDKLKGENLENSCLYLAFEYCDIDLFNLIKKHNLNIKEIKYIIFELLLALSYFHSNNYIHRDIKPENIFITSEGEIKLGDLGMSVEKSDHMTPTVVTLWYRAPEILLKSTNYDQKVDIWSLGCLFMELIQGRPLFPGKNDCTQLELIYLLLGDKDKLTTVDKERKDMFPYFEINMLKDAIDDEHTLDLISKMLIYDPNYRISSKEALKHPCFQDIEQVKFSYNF
SMILES,growth inhibition [1],inhibition [2],inhibition [3],growth inhibition [4],outcome [5],outcome [6],outcome [7],outcome [8]
O=C(/C=C/c1ccc(Cl)c(Cl)c1)NCCCCCN1CCC(NC(=S)Nc2cccc(Cl)c2)CC1,43%,24%,4%,99% (active),inactive,inactive,inactive,inactive
COc1cc(C2Nc3ccc4ccccc4c3C3=C2C(=O)CC(C)(C)C3)ccc1Oc1ccc([N+](=O)[O-])cc1C#N (stereo not given),94% (active),8%,-1%,99% (active),inactive,inactive,inactive,inactive
COc1ccc2c(c1)CC(NCc1ccc(-c3ccc4nc[nH]c4c3)cc1)C2 (stereo not given),71% (active),30%,1%,100% (active),inactive,inactive,inactive,inactive
CN1CCC(Oc2ccc(CN3CC[C@H](NC(=O)c4ccc(Cl)c(Cl)c4)C3)cc2Cl)C1 (stereo not given in full),78% (active),68% (active),0%,101% (active),inactive,inactive,inactive,inactive
Cc1cc(C)c(C)c(S(=O)(=O)N2CCCCC(c3ccc(F)c(F)c3)=N2)c1C,60% (active),5%,-3%,86% (active),inactive,inactive,inactive,inactive
N#Cc1ccc(N2CCN(C(=O)c3cccc(-c4noc(C(F)(F)F)n4)c3)CC2)nc1,58% (active),18%,3%,84% (active),inactive,inactive,inactive,inactive
COc1ccc(F)cc1-c1cccc(CNC2CCN(CC3Cn4c(=O)ccc5ccc(F)c3c54)CC2)c1 (stereo not given),27%,46%,1%,100% (active),inactive,inactive,inactive,inactive
N#Cc1ccc(NC(=O)c2ccc(C(=O)NCCCCN3CCC(c4ccc5c(c4OCCOC4CCCCO4)CCCC5)CC3)cc2)cc1 (stereo not given),97% (active),72% (active),-6%,99% (active),inactive,inactive,inactive,inactive
CN(CCCN(C)c1cc(NC(=O)c2cccc(F)c2)ccn1)Cc1cccc(O)c1,4%,-3%,-1%,92% (active),inactive,inactive,inactive,inactive
O=[N+]([O-])c1cccc(CNCC2CCN(Cc3ccc(Cl)c(Cl)c3)CC2)c1,41%,9%,4%,101% (active),inactive,inactive,inactive,inactive
OC(CNc1ccnc(Nc2ccccc2)n1)c1cccc(C(F)(F)F)c1 (stereo not given),61% (active),16%,-2%,100% (active),inactive,inactive,inactive,inactive
CN1CCN(CCCN(Cc2csc(-c3ccc(CNCc4ccccc4)cc3)n2)C(=O)Nc2ccc3ccccc3c2)CC1,63% (active),12%,3%,94% (active),inactive,inactive,inactive,inactive
CC[C@H]1CN(CCCC(=O)c2ccccc2)CC[C@H]1CCCc1ccnc2ccc(OC(=O)c3ccccc3)cc12,68% (active),28%,1%,83% (active),inactive,inactive,inactive,inactive
COc1ccc(OCC(O)CN(Cc2ccccc2OC)C(=O)Nc2ccc(Br)cc2)cc1 (stereo not given),2%,8%,0%,97% (active),inactive,inactive,inactive,inactive
COc1ccc(-c2cccc(NC(=O)c3cccc(Cl)c3)c2)cc1CN1CCC(O)CC1,16%,38%,5%,98% (active),inactive,inactive,inactive,inactive
Cc1cc(N2CCOCC2)nc2ccc(NC(=O)c3cccc([N+](=O)[O-])c3)cc12,37%,0%,0%,97% (active),inactive,inactive,inactive,inactive
Cc1noc(C)c1-c1ccc2c(Nc3ccccc3C(C)(C)C)c(C(=O)NCc3cccc4ccccc34)cnc2c1,64% (active),4%,-2%,96% (active),inactive,inactive,inactive,inactive
Cc1ccccc1C1CCN(C2CCC(NC(=O)/C=C/c3ccc(C(F)(F)F)cc3F)CC2)CC1 (stereo not given),58% (active),72% (active),-2%,99% (active),inactive,inactive,inactive,inactive
CN(C)S(=O)(=O)c1ccc(C(=O)N(c2nc(-c3ccccc3)cs2)C2CCCCC2)cc1,46%,7%,-3%,98% (active),inactive,inactive,inactive,inactive
CCn1cc(C=C2Oc3c(ccc(O)c3CN3CCCCC3)C2=O)c2cc(OC)ccc21,99% (active),-9%,-1%,99% (active),inactive,inactive,inactive,inactive

SMILES,growth inhibition [1],inhibition [2],inhibition [3],growth inhibition [4],outcome [5],outcome [6],outcome [7],outcome [8]
COc1ccc(CON2C(N)=NC(N)=NC2(C)C)cc1OC,97% (active),68% (active),1%,96% (active),inactive,inactive,inactive,inactive
CCN(CC)CCCN1CCN(C(=O)c2cccc(-c3noc(C(F)(F)F)n3)c2)CC1,74% (active),-10%,7%,91% (active),inactive,inactive,inactive,inactive
COc1ccc(-c2ccc(NC(=O)c3cccc(Cl)c3)c(F)c2)cc1CN1CCCN(C)CC1,42%,43%,0%,100% (active),inactive,inactive,inactive,inactive
NC(=O)c1cccc(C(=O)Nc2ccc(-c3cccc(-c4nc5ccc(F)cc5[nH]4)c3)cc2)c1,5%,45%,-5%,94% (active),inactive,inactive,inactive,inactive
O=C(/C=C/c1ccc(Cl)c(Cl)c1)NCCCCCN1CCC(CCNC(=O)/C=C/c2ccccc2F)CC1,1%,47%,-2%,94% (active),inactive,inactive,inactive,inactive
N#Cc1ccc(N2CCN(Cc3ccc(-c4cccc(-c5nc6ccccc6[nH]5)c4)cc3)CC2)nc1,29%,33%,-1%,95% (active),inactive,inactive,inactive,inactive
O=C(Nc1ccc(OC2CCN(Cc3ccccc3)C2)c(Cl)c1)c1ccc(F)cc1 (stereo not given),87% (active),7%,7%,90% (active),inactive,inactive,inactive,inactive
CC1CC1C(=O)NC1CCN(CC2(c3ccccc3)CCCCC2)CC1 (stereo not given),95% (active),-1%,0%,97% (active),inactive,inactive,inactive,inactive
CC1CCN(CC[C@H]2CCCN2S(=O)(=O)c2cccc(NC(=O)c3ccc(-c4ccc(Cl)cc4)o3)c2)CC1,65% (active),45%,3%,101% (active),inactive,inactive,inactive,inactive
OC(CNCc1ccccc1Oc1ccccc1)c1cc(Br)cs1 (stereo not given),79% (active),-13%,-4%,94% (active),inactive,inactive,inactive,inactive
COc1ccc2nc3cc(Cl)ccc3c(NCCN(C)C)c2c1,100% (active),4%,-2%,102% (active),inactive,inactive,inactive,inactive
COc1ccc(N2CCN(CCCCNC(=O)c3ccc(NC(=O)c4cc(C(F)(F)F)cc(C(F)(F)F)c4)cc3)CC2)c(OC)c1,99% (active),30%,2%,100% (active),inactive,inactive,inactive,inactive
Fc1cc(Cl)ccc1Nc1ccnc2cc(I)ccc12,10%,11%,-1%,90% (active),inactive,inactive,inactive,inactive
c1nc2nc3c(c(Nc4ccc5c(c4)CCC5)n2n1)CCC3,70% (active),-1%,-5%,87% (active),inactive,inactive,inactive,inactive
COc1ccc(-c2nccc(NC(N)=NCc3ccccc3)n2)cc1,21%,27%,1%,83% (active),inactive,inactive,inactive,inactive
Cc1cccc2c(/C=C/C(=O)NC3CCC(CCN4CCc5ccc(C#N)cc5CC4)CC3)c[nH]c12 (stereo not given),49%,18%,-1%,91% (active),inactive,inactive,inactive,inactive
COc1ccc2nccc(N3CCCN(CCNCc4ccc5c(n4)NC(=O)CS5)CC3)c2n1,10%,8%,-2%,100% (active),inactive,inactive,inactive,inactive
COc1cccc(NC(=O)Nc2cc(C)nc3ccccc23)c1,48%,2%,-1%,100% (active),inactive,inactive,inactive,inactive
Cc1ccc(C(O)CNc2ccnc(Nc3cccc(-c4csc(C)n4)c3)n2)cc1 (stereo not given),31%,17%,-2%,92% (active),inactive,inactive,inactive,inactive
CCCN(CCC)C(=O)c1cc(C(=O)N[C@@H](Cc2ccccc2)[C@H](O)CNC(C)(C)c2cccc(C(F)(F)F)c2)cc(N2CCCCS2(=O)=O)c1,98% (active),19%,-4%,99% (active),inactive,inactive,inactive,inactive
